# Laboratory results: the supplement of paper PMC10105736
# Values without a mark were called inactive.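 How the source made its calls: active = MAPPIT score above the 99th percentile of random reference set scores in the same batch; inactive = at or below it.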
# B1: Gos28 (protein)
# chain: MGGSSYDVLRKQARSLENEIDLKLVAFSKIGAGSGGGGSGGLGGVDTSPLLGEHVFDSLSEEIEQMLEKLSSLNESMSDLPASGAAAMHTLQRHREILQGYRQEFNKICANHTMRIEREELLRGSGLATSSGSPSISGLNRREMYLKESGHLNSASHLVNDQINIAIETRDHLHAQRQAFKRLQTRFNDISNRFPLISSLIQRINIKKRRDSLILGAVIGFCVILLLLYAFN
# B2: CAP (protein)
# chain: MEPGTIPSPVSAPVAAPVTPSAVAAPVQVVSPAAVAPAPAAPIAVTPVAPPPTLASVQPATVTIPAPAPIAAASVAPVASVAPPVVAAPTPPAASPVSTPPVAVAQIPVAVSAPVAPPVAATPTPVAPIPVAAPVIATPPVAASAPTPAAVTPVVSPVIATPPVVPANTTVPVAAPVAAVPAAVPVVAPVLAPAVAPAVAPVVAETPAPPPVAEIPVATIPECVAPLIPEVSVVATKPLAAAEPVVVAPPATETPVVAPAAASPHVSVAPAVETAVVAPVSASTEPPVAAATLTTAPETPALAPVVAESQVAANTVVATPPTPAPEPETIAPPVVAETPEVASVAVAETTPPVVPPVAAESIPAPVVATTPVPATLAVTDPDVTASAVPELPPVIAPSPVPSAVAETPVDLAPPVLPPVAAEPVPAVVAEETPETPAPASAPVTIAALDIPEVAPVIAAPSDAPAEAPSAAAPIVSTPPTTASVPETTAPPAAVPTEPIDVSVLSEAAIETPVAPPVEVTTEVAVADVAPPEAAADLIIEPVEPPAPIPDLLEQTTSVPAVEAAESTSSPIPETSLPPPNEAVASPEVAVAPITAPEPIPEPEPSLATPTEPIPVEAPVVIQEAVDAVEVPVTETSTSIPETTVEYPVAEKVLDPAITEAPVTTQEPDVANINDGAPATEITTPAVEIVTAAAEVSDTAIPLIDPPVPQEIAVAEIPETETKPAEVIVEQSTIPIEAPVPEVSKYAEPVISEAPAAEVPITAGDNPDNTSVGISEVVPTIAEKAVEEVPTSEIPEQSSSPSDSVPVAKITPLLRDLQTTDVSLLAIAATLDAIGEKLKDQKARNQQVMDRLCEIEKILGPPKSN
# B3: CG9132 (protein)
# chain: MEYESVLIVKPEVFIYKIPPRASNRGYRAGDWNLKEPTWTGRMRLVAKGTAVVLKLEDKTSGALFANCPIDTYPGVAIEAVSDSSRYFVIRVQDDNGRSAFLGLGFGDRSDSFDLNVALQDHFKWVKNQEQIEKEKTEPKQELDLGFKEGETIKINMRITKKDGSEGSSRTGKNKGSSGVLPPPPGGLGKIAPPPAAAAANTTVRQSPGVSPAHRPAAGGSEWTDYASAGGNQGQQNSANANWVQF
# B4: Atg5 (protein)
# chain: MAHDREVLRMIWEGQIGICFQADRDEIVGIKPEPFYLMISRLSYLPLVTDKVRKYFSRYISAEHQDGAVWFDFNGTPLRLHYPIGVLYDLLHPEEDSTPWCLTIHFSKFPEDMLVKLNSKELLESHYMSCLKEADVLKHRGLVISAMQKKDHNQLWLGLVNEKFDQFWAVNRRLMEPYGDLESFKNIPLRIYTDDDFTYTQKLISPISVGGQKKSLADLMAELSTPVRRAVGCRTHGIDLHEETQLQWMSEHLSYPDNFLHLSVDYKDV
# B5: Sry-delta (protein)
# chain: MDTCFFCGAVDLSDTGSSSSMRYETLSAKVPSSQKTVSLVLTHLANCIQTQLDLKPGARLCPRCFQELSDYDTIMVNLMTTQKRLTTQLKGALKSEFEVPESGEDILVEEVEIPQSDVETDADAEADALFVELVKDQEESDTEIKREFVDEEEEEDDDDDDEFICEDVDVGDSEALYGKSSDGEDRPTKKRVKQECTTCGKVYNSWYQLQKHISEEHSKQPNHICPICGVIRRDEEYLELHMNLHEGKTEKQCRYCPKSFSRPVNTLRHMRMHWDKKKYQCEKCGLRFSQDNLLYNHRLRHEAEENPIICSICNVSFKSRKTFNHHTLIHKENRPRHYCSVCPKSFTERYTLKMHMKTHEGDVVYGVREEAPADEQQVVEELHVDVDESEAAVTVIMSDNDENSGFCLICNTNFENKKELEHHLQFDHDVVLK
# B6: Blos1 (protein)
# chain: MLTSMVKEHHKEQAKRKQEQEVRRKEAIEASNELTQSLVDTLNVGVAQAYLNQKRLDAEAKQLHLGATNFAKQTHQWLQLIDQFSTALKDLGDVENWARSIEGDMHTINQTLELAYKASRATQTSSGAGTSLEASTSASASANPSAT
# How the values were obtained:
# Assay in all cases: MAPPIT interaction score (arbitrary units); higher = stronger binary interaction signal, active = hit call of the paper
# [1] = biological target: Bet1; conditions: pair source set: Lit-BM-16
# Protocol: (§1)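 MAPPIT in HEK293T cells: Drosophila bait and prey ORFs (from the FlyBi ORF collection) were co-transfected in quadruplicate, with two wells stimulated by erythropoietin. Interaction-dependent JAK-STAT activation was read out with a STAT-responsive firefly luciferase reporter. Positive calls use the 99th percentile of random reference set (RRS) scores within each batch […]. Batches Dvs01 and Dvs02 used the N-N configuration and Dvs04 the N-C configuration. Pairs come from FlyBi screens, CuraGen, DPiM, Finley Y2H, Lit-BM-16, Lit-BS-16 and RRS.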
# [2] = biological target: Arts; conditions: MAPPIT configuration: N-N; pair source set: Finley_Y2H
# Protocol: as §1
# [3] = biological target: Pu; conditions: MAPPIT configuration: N-N; pair source set: screen_1
# Protocol: as §1
# [4] = biological target: Vinc; conditions: pair source set: Lit-BM-16
# Protocol: as §1
# [5] = biological target: Atx-1; conditions: MAPPIT configuration: N-C; pair source set: screen_4
# Protocol: as §1
# [6] = biological target: Atg16; conditions: MAPPIT configuration: N-C; pair source set: Lit-BM-16
# Protocol: as §1
# [7] = biological target: BEAF-32; conditions: MAPPIT configuration: N-N; pair source set: screen_1
# Protocol: as §1
# [8] = biological target: BORCS6; conditions: MAPPIT configuration: N-C; pair source set: screen_3
# Protocol: as §1
# 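Further: HEK293T cells with Epo stimulation, STAT-responsive firefly luciferase reporter, fold induction versus unstimulated cells divided by the larger fold induction of two negative controls lacking either bait or prey.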
binder,measurement,setting,value
B1,MAPPIT interaction score,[1]; MAPPIT configuration: N-C,-0.272
same,MAPPIT interaction score,[1]; MAPPIT configuration: N-N,-0.1
B2,MAPPIT interaction score,[2],0.381
same,MAPPIT interaction score,[3],-0.205
same,MAPPIT interaction score,[4]; MAPPIT configuration: N-C,2.37
same,MAPPIT interaction score,[4]; MAPPIT configuration: N-N,2.53
B3,MAPPIT interaction score,[5],2.48
B4,MAPPIT interaction score,[6],2.6
B5,MAPPIT interaction score,[7],4.3 (active)
B6,MAPPIT interaction score,[8],2.8
